Screen size: about 290,000 compounds; about 570 (0.2%) were called active. Inconclusive results (about 1%) are left out. Rule as the data show it: active = inhibition mostly above about 51% (no sharp cut-off); inconclusive = no clear call, values can overlap the other calls; inactive = mostly below about 53%. This excerpt belongs to a sample that is enriched for actives.

The target in this assay is Voltage-dependent N-type calcium channel subunit alpha-1B (Homo sapiens) (UniProt Q00975). As to the kind of experiment: inhibitors of Mint1-CaV2.2 protein interaction, biochemical, HTRF (AID 2073). To be noted: at 20 µM, stronger effect = higher value.
Sequence of Voltage-dependent N-type calcium channel subunit alpha-1B (Homo sapiens) (Q00975 whole entry, looked up): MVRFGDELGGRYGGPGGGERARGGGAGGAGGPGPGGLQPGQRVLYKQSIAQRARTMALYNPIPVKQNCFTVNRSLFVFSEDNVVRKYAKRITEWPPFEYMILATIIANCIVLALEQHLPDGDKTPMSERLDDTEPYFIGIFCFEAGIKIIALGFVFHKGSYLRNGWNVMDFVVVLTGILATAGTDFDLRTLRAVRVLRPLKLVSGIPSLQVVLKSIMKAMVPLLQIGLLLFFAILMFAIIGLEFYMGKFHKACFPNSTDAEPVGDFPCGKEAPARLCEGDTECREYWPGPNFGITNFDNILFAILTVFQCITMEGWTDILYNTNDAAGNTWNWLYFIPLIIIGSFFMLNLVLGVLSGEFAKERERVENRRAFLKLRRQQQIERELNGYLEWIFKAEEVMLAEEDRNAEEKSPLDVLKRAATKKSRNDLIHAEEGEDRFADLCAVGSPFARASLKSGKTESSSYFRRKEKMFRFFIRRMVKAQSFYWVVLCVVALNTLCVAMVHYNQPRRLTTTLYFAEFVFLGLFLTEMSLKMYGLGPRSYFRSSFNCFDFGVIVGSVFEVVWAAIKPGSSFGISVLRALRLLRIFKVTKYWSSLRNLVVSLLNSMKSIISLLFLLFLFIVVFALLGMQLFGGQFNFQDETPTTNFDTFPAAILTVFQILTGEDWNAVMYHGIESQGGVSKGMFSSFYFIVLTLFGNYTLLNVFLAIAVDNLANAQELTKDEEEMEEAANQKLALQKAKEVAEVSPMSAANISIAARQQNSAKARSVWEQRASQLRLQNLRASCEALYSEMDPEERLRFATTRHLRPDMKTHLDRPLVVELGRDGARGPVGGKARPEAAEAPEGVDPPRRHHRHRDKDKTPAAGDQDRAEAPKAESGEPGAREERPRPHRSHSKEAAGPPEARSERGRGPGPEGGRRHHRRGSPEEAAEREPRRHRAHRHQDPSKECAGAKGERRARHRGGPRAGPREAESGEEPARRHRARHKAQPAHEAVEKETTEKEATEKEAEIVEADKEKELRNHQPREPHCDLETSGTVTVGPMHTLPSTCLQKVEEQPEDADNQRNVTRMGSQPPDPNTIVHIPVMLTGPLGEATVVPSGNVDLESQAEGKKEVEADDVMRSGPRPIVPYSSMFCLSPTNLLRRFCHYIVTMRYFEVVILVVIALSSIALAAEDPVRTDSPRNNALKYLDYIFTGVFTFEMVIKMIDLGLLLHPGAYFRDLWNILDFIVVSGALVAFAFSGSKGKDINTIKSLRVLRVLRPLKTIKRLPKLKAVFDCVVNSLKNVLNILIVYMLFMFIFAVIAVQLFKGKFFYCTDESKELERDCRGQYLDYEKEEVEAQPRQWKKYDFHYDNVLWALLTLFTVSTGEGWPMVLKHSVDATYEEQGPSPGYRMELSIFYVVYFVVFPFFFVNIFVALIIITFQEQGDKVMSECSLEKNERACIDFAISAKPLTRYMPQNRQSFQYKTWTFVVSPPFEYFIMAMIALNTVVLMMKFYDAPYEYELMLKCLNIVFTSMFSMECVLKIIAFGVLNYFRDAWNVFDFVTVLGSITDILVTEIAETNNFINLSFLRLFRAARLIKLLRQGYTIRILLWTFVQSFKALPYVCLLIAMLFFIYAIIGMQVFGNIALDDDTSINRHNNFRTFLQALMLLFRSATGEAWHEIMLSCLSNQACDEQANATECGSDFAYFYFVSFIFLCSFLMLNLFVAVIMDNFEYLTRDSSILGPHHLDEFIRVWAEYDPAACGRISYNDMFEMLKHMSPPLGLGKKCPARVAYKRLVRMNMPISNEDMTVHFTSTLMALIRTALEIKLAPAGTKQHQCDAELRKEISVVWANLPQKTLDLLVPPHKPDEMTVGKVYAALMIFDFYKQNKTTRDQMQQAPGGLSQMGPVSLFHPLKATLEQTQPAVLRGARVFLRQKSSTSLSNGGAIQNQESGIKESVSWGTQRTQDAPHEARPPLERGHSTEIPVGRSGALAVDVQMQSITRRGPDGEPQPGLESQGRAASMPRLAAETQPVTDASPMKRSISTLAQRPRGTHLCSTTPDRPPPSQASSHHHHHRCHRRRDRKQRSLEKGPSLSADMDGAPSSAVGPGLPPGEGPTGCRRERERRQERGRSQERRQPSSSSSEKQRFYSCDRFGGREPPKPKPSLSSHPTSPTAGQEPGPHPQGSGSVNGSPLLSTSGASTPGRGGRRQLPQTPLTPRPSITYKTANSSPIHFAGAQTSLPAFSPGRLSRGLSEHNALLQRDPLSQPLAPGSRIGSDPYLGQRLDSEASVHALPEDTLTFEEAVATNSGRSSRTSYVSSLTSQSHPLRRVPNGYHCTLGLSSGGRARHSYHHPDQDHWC
Consider `O=C(N/N=C/c1ccc([N+](=O)[O-])cc1)c1cc(C2CC2)[nH]n1`, for which the inhibition was -0.6% (inactive). In the case of `CCn1ccnc1CN(C)C(=O)c1ccc(OC2CCN(CCc3ccccc3)CC2)cc1` it was 6.5% (inactive). Consider `O=C(COC(=O)CCC(=O)c1cccs1)NCc1ccco1`, for which the inhibition is 57.8% (active).

For the compound `CC1=NN(c2ccc(C)cc2)C(=O)/C1=C/c1ccc(-c2cc([N+](=O)[O-])ccc2O)o1`, the inhibition was 44.4% (inactive). Take `NS(=O)(=O)c1ccc(N=Nc2c(O)c(C(=O)O)cc3ccccc23)cc1`: the inhibition is 20.5% (inactive). For `COc1cccc(CNC(=O)CSc2nnc3c(n2)[nH]c2ccc(OC)cc23)c1`, the inhibition is 5.3% (inactive).

In the case of `O=C(c1cccs1)N1CCN=C1SCc1cccnc1`, the inhibition is -1.3% (inactive). The same measure for `Cc1ccc(NC(=O)c2nsc(Cl)c2Cl)cc1`: 18.9% (inactive); for `O=[N+]([O-])c1ccc(Cl)c2c1C1C=CCC1C(c1ccccn1)N2` (stereo unspecified): 79.5% (active). As for `Cc1ccc(Nc2nc(=O)c3cccnc3s2)cc1`, the inhibition is 2.2% (inactive).

Regarding `Cc1c(CCO)c(=O)n2c([nH]c3ccccc32)c1C#N`, the inhibition was -2.7% (inactive). In the case of `COc1ccccc1CNC(=O)c1ccc(Br)o1`, the inhibition is -2% (inactive).

Regarding `CCCCc1[nH]nc2c1C1(C(=O)N(CC)c3ccccc31)C(C#N)=C(N)O2` (stereo unspecified), the inhibition was -5.8% (inactive). In the case of `CN(C)C=Nc1c(Br)cc(Br)c2nonc12` it was 19.7% (inactive); in that of `O=C(CN1C(=O)C2CCCCC2C1=O)N1CCN(c2ncccn2)CC1` (stereo unspecified), 10.4% (inactive).

`O=C(O)CC/C(=C\c1ccc(Cl)c([N+](=O)[O-])c1)c1nc2ccccc2s1`: the inhibition is 6.1% (inactive).

Take `COc1cccc(OC)c1C(=O)Nc1cccnc1`: the inhibition is -4.9% (inactive). Regarding `O=S(=O)(NCC1CCCO1)c1ccc(Oc2ccccc2)cc1` (stereo unspecified), the inhibition was 8.9% (inactive). The same measure for `Cc1cc2nc3c(=O)n(CCc4ccccc4)c(=O)[nH]c3nc2cc1N`: 36.3% (inactive); for `Cc1ccc(NC(=O)c2cc(N3C(=O)C=CC3=O)ccc2N2CCOCC2)cc1Cl`: -7.4% (inactive); for `Cc1nsc(Nc2ccccc2)c1C#N`: 36.6% (inactive).

`Cc1ccc(CNC(=O)c2ccc(S(=O)(=O)Nc3c(C)n(C)n(-c4ccccc4)c3=O)cc2)cc1`: the inhibition was 0.9% (inactive). In the case of `Cc1nc2ccc(S(=O)(=O)NCC(=O)NCc3ccc4c(c3)OCO4)cc2s1`, the inhibition was 15.2% (inactive). Regarding `CC(C)N(C(=O)Nc1ccc2nsnc2c1)C(C)C`, the inhibition is 60.7% (active).

With `COc1c(S(=O)(=O)NCCCn2ccnc2)ccc(Cl)c1Cl`, the inhibition is -0.3% (inactive). The same measure for `Cc1cccc(N/N=C2/COC(C)(C)CC2=O)c1`: 4.2% (inactive).

The values are drawn from PubChem BioAssay AID2073 (Sanford-Burnham Center for Chemical Genomics, 2009).
